According to the supplement of paper PMC8975748:
Structures can show the parent of a compound that is named as a salt. ± gives the standard deviation of the averaged measurements.

Tests used:
[1] = test system: Saccharomyces cerevisiae BY4741 SeMeCo community; assay: mean cell size (pixel area) (pixels); higher = larger cells; settings: 10 µM; 24 h; SM minimal medium
Procedure, shortened: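 Plates of 384 wells were acoustically predosed with drug at a final 10 µM in SM medium, and 70 µl of a Saccharomyces cerevisiae BY4741 preculture diluted from OD600 = 1.0 to OD600 = 0.3 was added for 24 h. The yeast formed a four-plasmid fluorescent community in which each plasmid complements one auxotrophy and carries a fluorescent marker. Fixed cells were imaged by automated confocal microscopy and analysed in Harmony for mean cell pixel area per well. Values are means of 3 replicates. Same SeMeCo high-content imaging drug screen: Selleck FDA-approved drugs at 10 µM, 24 h in SM medium, 384-well plates, 3 replicates.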

[2] = test system: Saccharomyces cerevisiae BY4741 SeMeCo community; assay: z-score of prototroph abundance vs DMSO median; higher = larger share of this subpopulation than in DMSO controls; settings: 10 µM; 24 h; SM minimal medium; subpopulation (auxotrophy): Prototroph
Procedure, shortened: (§1)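 A Saccharomyces cerevisiae BY4741 community carried four plasmids, each restoring one auxotrophy and encoding a distinct fluorescent protein. It was pre-grown overnight to OD600 1.0, diluted to 0.3, and 70 µl was added to 384-well plates acoustically predosed with library drugs (10 µM final), then grown 24 h in minimal SM medium. Cells were paraformaldehyde-fixed and imaged by automated confocal microscopy, with single-auxotroph fluorescent strains setting thresholds and autofluorescence correction. Each subpopulation's abundance was scored as a z-score against the vehicle-well median.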

[3] = test system: Saccharomyces cerevisiae BY4741 SeMeCo community; assay: z-score of subpopulation abundance vs DMSO median, subpopulation auxotrophic for M; higher = larger share of this subpopulation than in DMSO controls; settings: 10 µM; 24 h; SM minimal medium; subpopulation (auxotrophy): M
Procedure, shortened: as §1

[4] = test system: Saccharomyces cerevisiae BY4741 SeMeCo community; assay: z-score of subpopulation abundance vs DMSO median, subpopulation auxotrophic for L; higher = larger share of this subpopulation than in DMSO controls; settings: 10 µM; 24 h; SM minimal medium; subpopulation (auxotrophy): L
Procedure, shortened: as §1

[5] = test system: Saccharomyces cerevisiae BY4741 SeMeCo community; assay: z-score of subpopulation abundance vs DMSO median, subpopulation auxotrophic for U; higher = larger share of this subpopulation than in DMSO controls; settings: 10 µM; 24 h; SM minimal medium; subpopulation (auxotrophy): U
Procedure, shortened: as §1

[6] = test system: Saccharomyces cerevisiae BY4741 SeMeCo community; assay: z-score of subpopulation abundance vs DMSO median, subpopulation auxotrophic for H; higher = larger share of this subpopulation than in DMSO controls; settings: 10 µM; 24 h; SM minimal medium; subpopulation (auxotrophy): H
Procedure, shortened: as §1

[7] = test system: Saccharomyces cerevisiae BY4741 SeMeCo community; assay: z-score of subpopulation abundance vs DMSO median, subpopulation auxotrophic for LU; higher = larger share of this subpopulation than in DMSO controls; settings: 10 µM; 24 h; SM minimal medium; subpopulation (auxotrophy): LU
Procedure, shortened: as §1

[8] = test system: Saccharomyces cerevisiae BY4741 SeMeCo community; assay: z-score of subpopulation abundance vs DMSO median, subpopulation auxotrophic for LM; higher = larger share of this subpopulation than in DMSO controls; settings: 10 µM; 24 h; SM minimal medium; subpopulation (auxotrophy): LM
Procedure, shortened: as §1

[9] = test system: Saccharomyces cerevisiae BY4741 SeMeCo community; assay: z-score of subpopulation abundance vs DMSO median, subpopulation auxotrophic for HM; higher = larger share of this subpopulation than in DMSO controls; settings: 10 µM; 24 h; SM minimal medium; subpopulation (auxotrophy): HM
Procedure, shortened: as §1

[10] = test system: Saccharomyces cerevisiae BY4741 SeMeCo community; assay: z-score of subpopulation abundance vs DMSO median, subpopulation auxotrophic for UM; higher = larger share of this subpopulation than in DMSO controls; settings: 10 µM; 24 h; SM minimal medium; subpopulation (auxotrophy): UM
Procedure, shortened: as §1

[11] = test system: Saccharomyces cerevisiae BY4741 SeMeCo community; assay: z-score of subpopulation abundance vs DMSO median, subpopulation auxotrophic for HLU; higher = larger share of this subpopulation than in DMSO controls; settings: 10 µM; 24 h; SM minimal medium; subpopulation (auxotrophy): HLU
Procedure, shortened: as §1

[12] = test system: Saccharomyces cerevisiae BY4741 SeMeCo community; assay: z-score of subpopulation abundance vs DMSO median, subpopulation auxotrophic for HLM; higher = larger share of this subpopulation than in DMSO controls; settings: 10 µM; 24 h; SM minimal medium; subpopulation (auxotrophy): HLM
Procedure, shortened: as §1

[13] = test system: Saccharomyces cerevisiae BY4741 SeMeCo community; assay: z-score of subpopulation abundance vs DMSO median, subpopulation auxotrophic for HUM; higher = larger share of this subpopulation than in DMSO controls; settings: 10 µM; 24 h; SM minimal medium; subpopulation (auxotrophy): HUM
Procedure, shortened: as §1

[14] = test system: Saccharomyces cerevisiae BY4741 SeMeCo community; assay: z-score of subpopulation abundance vs DMSO median, subpopulation auxotrophic for LUM; higher = larger share of this subpopulation than in DMSO controls; settings: 10 µM; 24 h; SM minimal medium; subpopulation (auxotrophy): LUM
Procedure, shortened: as §1

[15] = test system: Saccharomyces cerevisiae BY4741 SeMeCo community; assay: z-score of subpopulation abundance vs DMSO median, subpopulation auxotrophic for HLUM; higher = larger share of this subpopulation than in DMSO controls; settings: 10 µM; 24 h; SM minimal medium; subpopulation (auxotrophy): HLUM
Procedure, shortened: as §1

[16] = test system: Saccharomyces cerevisiae BY4741 SeMeCo community; assay: z-score of subpopulation abundance vs DMSO median, subpopulation auxotrophic for HU; higher = larger share of this subpopulation than in DMSO controls; settings: 10 µM; 24 h; SM minimal medium; subpopulation (auxotrophy): HU
Procedure, shortened: as §1

[17] = test system: Saccharomyces cerevisiae BY4741 SeMeCo community; assay: z-score of subpopulation abundance vs DMSO median, subpopulation auxotrophic for HL; higher = larger share of this subpopulation than in DMSO controls; settings: 10 µM; 24 h; SM minimal medium; subpopulation (auxotrophy): HL
Procedure, shortened: as §1

## Nc1nnc(-c2cccc(Cl)c2Cl)c(N)n1 [Lamotrigine]
[1]
  mean cell size: 12.37 ± 0.07
[2]
  z-score of prototroph abundance: -1.13
[3]
  z-score of subpopulation abundance: 0.91
[4]
  z-score of subpopulation abundance: 2.5
[5]
  z-score of subpopulation abundance: -0.91
[6]
  z-score of subpopulation abundance: 0.08
[7]
  z-score of subpopulation abundance: 0.85
[8]
  z-score of subpopulation abundance: 1.83
[9]
  z-score of subpopulation abundance: 1.25
[10]
  z-score of subpopulation abundance: 0.01
[11]
  z-score of subpopulation abundance: 0.23
[12]
  z-score of subpopulation abundance: 0.44
[13]
  z-score of subpopulation abundance: 0.8
[14]
  z-score of subpopulation abundance: 1.86
[15]
  z-score of subpopulation abundance: 1.58

## CN(C)CCn1nnnc1SCC1=C(C(=O)O)N2C(=O)[C@@H](NC(=O)Cc3csc(N)n3)[C@H]2SC1 [Cefotiam hydrochloride]
[1]
  mean cell size: 12.24 ± 0.031
[2]
  z-score of prototroph abundance: -1.4
[3]
  z-score of subpopulation abundance: 1.1
[4]
  z-score of subpopulation abundance: 1.99
[5]
  z-score of subpopulation abundance: -0.08
[6]
  z-score of subpopulation abundance: 1.72
[7]
  z-score of subpopulation abundance: 1.53
[8]
  z-score of subpopulation abundance: 1.06
[9]
  z-score of subpopulation abundance: 1.4
[16]
  z-score of subpopulation abundance: 0.76
[10]
  z-score of subpopulation abundance: 1.04
[17]
  z-score of subpopulation abundance: 1.92
[11]
  z-score of subpopulation abundance: 1.21
[12]
  z-score of subpopulation abundance: 0.75
[13]
  z-score of subpopulation abundance: 0.5

## CCC[C@@H]1C[C@@H](C(=O)N[C@@H]([C@H]2O[C@H](SC)[C@H](O)[C@@H](O)[C@H]2O)[C@@H](C)O)N(C)C1 [Lincomycin HCl]
[1]
  mean cell size: 12.4 ± 0.14
[2]
  z-score of prototroph abundance: 0.69
[3]
  z-score of subpopulation abundance: 0.32
[4]
  z-score of subpopulation abundance: -0.98
[5]
  z-score of subpopulation abundance: -0.24
[6]
  z-score of subpopulation abundance: -0.53
[7]
  z-score of subpopulation abundance: -0.63
[8]
  z-score of subpopulation abundance: -0.14
[9]
  z-score of subpopulation abundance: -0.17
[16]
  z-score of subpopulation abundance: -0.73
[10]
  z-score of subpopulation abundance: 0.19
[11]
  z-score of subpopulation abundance: -0.34
[12]
  z-score of subpopulation abundance: -0.77
[13]
  z-score of subpopulation abundance: 0.3

## CN[C@H]1C(=O)N[C@@H]2Cc3ccc(cc3)Oc3cc4cc(c3O[C@@H]3O[C@H](C(=O)O)[C@@H](O)[C@H](O)[C@H]3NC(=O)CCCCCCCCC(C)C)Oc3ccc(cc3Cl)[C@@H](O)[C@@H]3NC(=O)[C@H](NC(=O)[C@@H]4NC(=O)[C@@H](NC2=O)c2cc(cc(O)c2Cl)Oc2cc1ccc2O)c1ccc(O)c(c1)-c1c(O[C@H]2O[C@H](CO)[C@@H](O)[C@H](O)[C@@H]2O)cc(O)cc1[C@@H](C(=O)NCCCN(C)C)NC3=O [Dalbavancin]
[1]
  mean cell size: 12.8 ± 0.072
[3]
  z-score of subpopulation abundance: -4.48
[4]
  z-score of subpopulation abundance: -0.21
[5]
  z-score of subpopulation abundance: 1.53
[6]
  z-score of subpopulation abundance: 4.04
[7]
  z-score of subpopulation abundance: -0.56
[8]
  z-score of subpopulation abundance: -1.16
[9]
  z-score of subpopulation abundance: -1.02
[10]
  z-score of subpopulation abundance: -0.56
[17]
  z-score of subpopulation abundance: 1.2
[11]
  z-score of subpopulation abundance: 2.43
[12]
  z-score of subpopulation abundance: 1.32
[13]
  z-score of subpopulation abundance: 1.97
[14]
  z-score of subpopulation abundance: 0.72
[15]
  z-score of subpopulation abundance: 0.69

## CC(=O)O[C@H]1C[C@@H]2CC[C@@H]3[C@H](CC[C@@]4(C)[C@H]3C[C@H]([N+]3(C)CCCCC3)[C@@H]4OC(C)=O)[C@@]2(C)C[C@@H]1N1CCCCC1 [Vecuronium Bromide]
[1]
  mean cell size: 12.4 ± 0.31
[2]
  z-score of prototroph abundance: 0.67
[3]
  z-score of subpopulation abundance: -0.47
[4]
  z-score of subpopulation abundance: 0.57
[5]
  z-score of subpopulation abundance: -0.48
[6]
  z-score of subpopulation abundance: -0.09
[7]
  z-score of subpopulation abundance: 0
[8]
  z-score of subpopulation abundance: -1.11
[9]
  z-score of subpopulation abundance: -0.57
[16]
  z-score of subpopulation abundance: -0.65
[10]
  z-score of subpopulation abundance: -0.59
[17]
  z-score of subpopulation abundance: -0.24
[11]
  z-score of subpopulation abundance: -0.64
[12]
  z-score of subpopulation abundance: -0.5
[13]
  z-score of subpopulation abundance: 0.09

## CCC1=C(C)CN(C(=O)NCCc2ccc(S(=O)(=O)NC(=O)N[C@H]3CC[C@H](C)CC3)cc2)C1=O [Glimepiride]
[1]
  mean cell size: 12.5 ± 0.2
[2]
  z-score of prototroph abundance: -0.13
[3]
  z-score of subpopulation abundance: -0.24
[4]
  z-score of subpopulation abundance: 0.24
[5]
  z-score of subpopulation abundance: -0.47
[6]
  z-score of subpopulation abundance: -0.23
[7]
  z-score of subpopulation abundance: -0.1
[8]
  z-score of subpopulation abundance: 0.34
[9]
  z-score of subpopulation abundance: 0.24
[17]
  z-score of subpopulation abundance: 0.01
[11]
  z-score of subpopulation abundance: 0.26
[12]
  z-score of subpopulation abundance: 0.03
[13]
  z-score of subpopulation abundance: 0.42
[14]
  z-score of subpopulation abundance: -0.01
[15]
  z-score of subpopulation abundance: 0.7

## Cc1ccc(-c2cc(C(F)(F)F)nn2-c2ccc(S(N)(=O)=O)cc2)cc1 [Celecoxib]
[1]
  mean cell size: 12.5 ± 0.15
[3]
  z-score of subpopulation abundance: -0.11
[4]
  z-score of subpopulation abundance: 0.82
[6]
  z-score of subpopulation abundance: 0.01
[7]
  z-score of subpopulation abundance: -0.19
[8]
  z-score of subpopulation abundance: -0.61
[9]
  z-score of subpopulation abundance: -0.54
[17]
  z-score of subpopulation abundance: -0.61
[11]
  z-score of subpopulation abundance: -0.86
[12]
  z-score of subpopulation abundance: -0.37
[13]
  z-score of subpopulation abundance: -0.8
[14]
  z-score of subpopulation abundance: -0.48
[15]
  z-score of subpopulation abundance: -0.44

## COc1ccnc(C[S+]([O-])c2nc3cc(OC(F)F)ccc3[nH]2)c1OC (stereo unspecified) [Pantoprazole]
[1]
  mean cell size: 12.4 ± 0.15
[2]
  z-score of prototroph abundance: -0.32
[3]
  z-score of subpopulation abundance: 0.27
[4]
  z-score of subpopulation abundance: 0.22
[6]
  z-score of subpopulation abundance: 1.49
[7]
  z-score of subpopulation abundance: 0.17
[8]
  z-score of subpopulation abundance: 0.04
[9]
  z-score of subpopulation abundance: -0.27
[16]
  z-score of subpopulation abundance: 0.3
[10]
  z-score of subpopulation abundance: -0.26
[17]
  z-score of subpopulation abundance: 0.9
[11]
  z-score of subpopulation abundance: 1.13
[12]
  z-score of subpopulation abundance: 0.09
[13]
  z-score of subpopulation abundance: -0.2
